Shown are actives, neighbours in structure and some others; about 5.4% of the full set was active somewhere.
APOBEC3G inh – blocks human APOBEC3G single-stranded DNA deamination; recombinant A3G, ssDNA deamination FAM/TAMRA fluorescence; hit rate 0.28% among 330,000; inhibition, % at 20 µM; Q9HC16;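 active means inhibition of at least 40% at 20 µM, with no more than 30% in the related APOBEC3A deaminase screen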;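 further: plate controls were DMSO wells with A3G for no effect and wells lacking A3G enzyme for full effect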
A3A deaminase – blocks human APOBEC3A ssDNA deamination; P31941; recombinant A3A, FAM/TAMRA ssDNA deamination fluorescence; inhibition, % at 20 µM; hit rate 0.41% among 330,000;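 active means at least 40% inhibition at 20 µM here, with at most 30% in a related deaminase screen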;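 further: plate controls were A3A with DMSO for no effect and wells lacking A3A enzyme for full effect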
Target sequence (P31941 whole entry, looked up): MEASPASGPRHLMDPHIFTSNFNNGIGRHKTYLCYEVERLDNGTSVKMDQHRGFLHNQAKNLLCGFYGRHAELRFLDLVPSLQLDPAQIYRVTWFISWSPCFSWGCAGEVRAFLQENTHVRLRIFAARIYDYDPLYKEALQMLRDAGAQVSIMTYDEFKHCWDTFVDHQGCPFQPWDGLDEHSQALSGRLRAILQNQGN
aDG glyco up – alpha-DG glycosylation activation | hit rate 0.22% among 360,000 | activation, % at 10 µM | Pro5-aDG cells, alpha-DG glycosylation AlphaScreen (IIH6); 0% Pro5, 100% B10-LARGE cell signal | AID 624168;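 active means activation of at least 8% versus controls, or a plate z-score of at least 8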;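 further: Pro5 are CHO cells carrying HIG-tagged alpha-DG that lacks glycosylation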
ALR inh – inhibitors of human sulfhydryl oxidase ALR; hit rate 3.8% among 290,000; inhibition, % (no concentration beside the values); AID 485317; P55789; purified ALR, DTT oxidation, H2O2 HRP-luminol luminescence;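 active means mean replicate inhibition above about 79%, with every replicate also reaching it, limit read from the data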
PHOSPHO1 block – inhibitors of human PHOSPHO1 phosphatase; Q8TCT1; recombinant PHOSPHO1, absorbance phosphatase assay; inhibition, % at 13.3 µM; hit rate 1.1% among 290,000; AID 1565; in the data active means inhibition above about 60%
Target sequence (Q8TCT1 whole entry, looked up): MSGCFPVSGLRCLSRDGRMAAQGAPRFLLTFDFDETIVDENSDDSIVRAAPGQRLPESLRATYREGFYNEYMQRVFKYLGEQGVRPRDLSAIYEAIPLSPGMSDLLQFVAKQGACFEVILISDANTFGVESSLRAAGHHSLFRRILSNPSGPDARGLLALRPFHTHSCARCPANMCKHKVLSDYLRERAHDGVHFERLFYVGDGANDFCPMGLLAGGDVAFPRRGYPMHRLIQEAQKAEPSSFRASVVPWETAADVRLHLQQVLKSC
rCAG RNA binder – molecules binding r(CAG) RNA repeats | hit rate 1.3% among 370,000 | r(CAG) RNA repeat, TO-PRO-1 dye displacement fluorescence | inhibition, % at 3 µM;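 active means inhibition above the plate cutoff, the mean of all test compounds on that plate plus 3 SD, cut at about 35% in these data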;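 further: 0% = DMSO alone and 100% = 100 µM mitoxantrone as full dye displacement; higher means more dye released from RNA so lower well fluorescence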
An asterisk follows results filed as active; x = not tested or not shown.

SMILES | APOBEC3G inh | A3A deaminase | aDG glyco up | ALR inh | PHOSPHO1 block | rCAG RNA binder
N#Cc1ccc(Cn2ccc3ccc(-c4ccc5ccn(Cc6ccccc6)c5c4)cc32)cc1 | x | x | x | x | x | 20
CNC(=S)NNc1ccccc1[N+](=O)[O-] | -8 | -1 | 0 | 98* | -62 | 1
COc1cc2c(cc1CNC[C@H]1O[C@@H](n3ccc(N)nc3=O)[C@H](O)[C@@H]1O)OCO2 | x | x | 0 | x | x | 2
Cn1c(-c2ccccc2Br)n[nH]c1=S | 38 | -4 | 0 | 96* | x | 1
COc1ccc(N2CCN(C(=O)CCc3nnc4ccc(N5CCC(C)CC5)nn34)CC2)cc1 | -7 | -6 | 0 | 90* | 37 | -9
Cc1cccc(CSCC(=O)N2CCN(S(=O)(=O)c3ccccc3C#N)CC2)c1 | x | x | 0 | x | x | 4
C/C(=N\NC(=O)c1ccc(N/N=C(\C)c2ccncc2)cc1)c1ccncc1 | -7 | -3 | 0 | 98* | 24 | 6
NC(=O)c1ccc(NC(=O)CSC(=O)c2ccccc2)cc1 | 16 | -1 | 0 | 99* | x | 3
S=c1[nH]ncn1/N=C/c1cccc(Oc2ccccc2)c1 | 3 | -6 | 0 | 99* | 97* | 8
COc1cc(/C=N/NC(=O)C(=O)N2CCCCCC2)ccc1O | -1 | 0 | 0 | 99* | 18 | -1
COc1ccccc1-n1cc(C(=O)NCC(=O)N2CCN(c3ccccc3)CC2)c2ccccc2c1=O | -1 | 0 | 0 | x | 63* | 2
O=C(Nc1ccc(F)cc1)Nc1c(-c2ccc(F)cc2)nc2ncccn12 | x | x | x | x | x | 7
COc1ccc(NC(=O)CSc2ncnc3c2cnn3CCc2ccccc2)cc1 | -5 | 1 | 0 | 6 | 23 | 4
Cc1nc(SCC(=O)NCc2ccco2)c2c3c(sc2n1)CCCC3 | 2 | 0 | 0 | 97* | -1 | 1
CCC(=O)Nc1ccc(Nc2ccccc2)cc1 | -6 | -1 | 0 | x | -14 | -2
COc1cc2c(cc1OC)CN(c1ccc([N+](=O)[O-])cc1C#N)CC2 | 2 | -1 | 0 | 87* | -15 | 6
c1ccc(CNc2ccc3c(c2)ncn3C2CCCCC2)nc1 | -4 | -5 | 0 | 94* | -14 | -8
CSc1ncc(Cl)c(C(=O)Nc2ccc(NC(C)=O)cc2)n1 | -3 | 0 | 0 | -7 | 60* | 4
COc1ccc(CNc2nc3ccccc3n2CCN2CCCCC2)cc1 | -5 | -3 | 0 | 97* | -25 | -11
CC1CN2C(c3ccc(Cl)cc3)=CSC2=N1 (configuration not stated) | -9 | -8 | 0 | 99* | 3 | 0
CCCC(=O)N(CCN1CCOCC1)c1nc2cc(C)c(C)cc2s1 | -6 | -6 | 0 | 95* | 12 | -1
CCOC(=O)CC1(O)CSc2nc(N)cc(=O)n21 (configuration not stated) | x | x | x | x | x | 3
CCOC(=O)C1=C(C(=O)OCC)C2N(Cc3ccc(Br)cc3)c3ccccc3[C@@]23C[C@@H](C(=O)OC)N(S(=O)(=O)c2ccc(C(F)(F)F)cc2)C3=N1 (some centres not stated) | x | x | x | x | x | 13
CCCCc1c(-c2ccccc2OC)ncn1Cc1ccc(Cl)cc1Cl | x | x | x | x | x | 2
CC(C)c1ccc(Oc2cccc3c2S(=O)(=O)N([C@H](C)c2ccccc2)C[C@@H](COCc2ccccc2)O3)cc1 | x | x | x | x | x | 4
SMILES | APOBEC3G inh | A3A deaminase | aDG glyco up | ALR inh | PHOSPHO1 block | rCAG RNA binder
Fc1ccc(N/N=C(/c2ccccc2)c2ccccn2)cc1 | -7 | 1 | 1 | 99* | -47 | 1
O=C(NC(=S)N(Cc1ccccc1)c1ccccn1)C1CCCCC1 | -2 | -4 | 0 | 99* | 16 | -4
O=C(CSCCO)Nc1cccc([N+](=O)[O-])c1 | -6 | 6 | 0 | -4 | -12 | -1
Cc1cc(C(=O)CSc2nnc3ccccn23)c(C)n1-c1ccccc1 | -6 | -1 | 0 | -1 | -3 | -4
COCc1cc(C)nc(N/N=C/c2ccc(-c3ccc(C(=O)O)c(Cl)c3)o2)c1C#N | x | x | x | 98* | -146 | x
CC1NC(=O)c2cc3ccccc3cc2-n2c1nc1ccc(F)cc1c2=O (configuration not stated) | x | x | 0 | x | x | 1
Cc1cc(C(=O)NNc2ccc(C)c(C)c2)no1 | 0 | 2 | 0 | 99* | 6 | 0
C=CCN=C1NC(CCc2ccccc2)C(C(=O)OC)=C(C)N1Cc1ccccc1C(F)(F)F (configuration not stated) | x | x | x | x | x | 7
O=C1CC(Nc2ccc(N3CCOCC3)cc2)C(=O)N1C1CCCCC1 (configuration not stated) | 0 | 0 | 0 | 99* | 5 | 7
Cc1ccc(NC(=O)CSCc2ccc(F)cc2)cc1 | 14 | -1 | 0 | 93* | 0 | -3
COc1cccc(C(=O)NNC(=O)CCN2CCN(c3ccccc3)CC2)c1 | -1 | 0 | 0 | 86* | x | 1
CNC(=O)CCc1[nH]c2ccccc2c1Sc1ccccc1 | -1 | 0 | 0 | 98* | -10 | 2
CSc1nnc(SCC(=O)NC(=O)c2ccccc2)s1 | -5 | -4 | 0 | x | x | 2
C=CCN1C(=O)[C@@H](CC(=O)NCCc2ccccc2OC)[C@]2(C(=O)OC)CCCCC=C12 | x | x | x | x | x | 2
Fc1cccc(CNC(=S)OC2CCC23CCC(c2ccccc2)CC3)c1 (configuration not stated) | x | x | x | x | x | 6
CCN(CC)c1ccc(NC(=O)CCNS(=O)(=O)c2ccc3c(c2)CCC(=O)N3)c(C)c1 | -5 | -6 | 0 | 99* | 34 | -3
Cc1c(Cl)cccc1NS(=O)(=O)c1ccccc1 | x | x | 0 | x | x | 3
NC(=O)c1ncn([C@@H]2O[C@H](C(=O)Nc3ccc(Oc4ccccc4)nc3)[C@@H](O)[C@H]2O)n1 | x | x | x | x | x | 0
Cc1ccn2c(NC3CCCCC3)c(C)nc2c1 | -11 | -3 | 0 | 95* | 14 | -2
CNCc1nc2ccccc2[nH]1 | -8 | 0 | 0 | x | 28 | 0

Screening results deposited in PubChem by several laboratories.
